According to PubChem BioAssay AID1671202 (University of Kansas High Throughput Screening Laboratory, 2021):
“And” between values parts separate entries of the source, which are not always exact repeats. Equal values may be shown once. Out of some 190,000 compounds screened, about 6,900 (3.6%) were called active. No stated cut-off is given here; in the data, active means inhibition above about 50%; inactive means the rest. The list comes from a sample in which actives are over-represented; it also holds similar structures and randomly drawn compounds.

biological target: Huntingtin (Homo sapiens) (UniProt P42858); assay: mutant huntingtin-calmodulin interaction inhibitors – biochemical, AlphaScreen, primary screen (AID 1671202); details: AlphaScreen His-mHTT/GST-CaM binding, luminescence; at 15 µM, hits give high values;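 further: 0% = both proteins with DMSO and 100% = one protein alone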
Sequence (P42858 whole entry, looked up, stated change not applied): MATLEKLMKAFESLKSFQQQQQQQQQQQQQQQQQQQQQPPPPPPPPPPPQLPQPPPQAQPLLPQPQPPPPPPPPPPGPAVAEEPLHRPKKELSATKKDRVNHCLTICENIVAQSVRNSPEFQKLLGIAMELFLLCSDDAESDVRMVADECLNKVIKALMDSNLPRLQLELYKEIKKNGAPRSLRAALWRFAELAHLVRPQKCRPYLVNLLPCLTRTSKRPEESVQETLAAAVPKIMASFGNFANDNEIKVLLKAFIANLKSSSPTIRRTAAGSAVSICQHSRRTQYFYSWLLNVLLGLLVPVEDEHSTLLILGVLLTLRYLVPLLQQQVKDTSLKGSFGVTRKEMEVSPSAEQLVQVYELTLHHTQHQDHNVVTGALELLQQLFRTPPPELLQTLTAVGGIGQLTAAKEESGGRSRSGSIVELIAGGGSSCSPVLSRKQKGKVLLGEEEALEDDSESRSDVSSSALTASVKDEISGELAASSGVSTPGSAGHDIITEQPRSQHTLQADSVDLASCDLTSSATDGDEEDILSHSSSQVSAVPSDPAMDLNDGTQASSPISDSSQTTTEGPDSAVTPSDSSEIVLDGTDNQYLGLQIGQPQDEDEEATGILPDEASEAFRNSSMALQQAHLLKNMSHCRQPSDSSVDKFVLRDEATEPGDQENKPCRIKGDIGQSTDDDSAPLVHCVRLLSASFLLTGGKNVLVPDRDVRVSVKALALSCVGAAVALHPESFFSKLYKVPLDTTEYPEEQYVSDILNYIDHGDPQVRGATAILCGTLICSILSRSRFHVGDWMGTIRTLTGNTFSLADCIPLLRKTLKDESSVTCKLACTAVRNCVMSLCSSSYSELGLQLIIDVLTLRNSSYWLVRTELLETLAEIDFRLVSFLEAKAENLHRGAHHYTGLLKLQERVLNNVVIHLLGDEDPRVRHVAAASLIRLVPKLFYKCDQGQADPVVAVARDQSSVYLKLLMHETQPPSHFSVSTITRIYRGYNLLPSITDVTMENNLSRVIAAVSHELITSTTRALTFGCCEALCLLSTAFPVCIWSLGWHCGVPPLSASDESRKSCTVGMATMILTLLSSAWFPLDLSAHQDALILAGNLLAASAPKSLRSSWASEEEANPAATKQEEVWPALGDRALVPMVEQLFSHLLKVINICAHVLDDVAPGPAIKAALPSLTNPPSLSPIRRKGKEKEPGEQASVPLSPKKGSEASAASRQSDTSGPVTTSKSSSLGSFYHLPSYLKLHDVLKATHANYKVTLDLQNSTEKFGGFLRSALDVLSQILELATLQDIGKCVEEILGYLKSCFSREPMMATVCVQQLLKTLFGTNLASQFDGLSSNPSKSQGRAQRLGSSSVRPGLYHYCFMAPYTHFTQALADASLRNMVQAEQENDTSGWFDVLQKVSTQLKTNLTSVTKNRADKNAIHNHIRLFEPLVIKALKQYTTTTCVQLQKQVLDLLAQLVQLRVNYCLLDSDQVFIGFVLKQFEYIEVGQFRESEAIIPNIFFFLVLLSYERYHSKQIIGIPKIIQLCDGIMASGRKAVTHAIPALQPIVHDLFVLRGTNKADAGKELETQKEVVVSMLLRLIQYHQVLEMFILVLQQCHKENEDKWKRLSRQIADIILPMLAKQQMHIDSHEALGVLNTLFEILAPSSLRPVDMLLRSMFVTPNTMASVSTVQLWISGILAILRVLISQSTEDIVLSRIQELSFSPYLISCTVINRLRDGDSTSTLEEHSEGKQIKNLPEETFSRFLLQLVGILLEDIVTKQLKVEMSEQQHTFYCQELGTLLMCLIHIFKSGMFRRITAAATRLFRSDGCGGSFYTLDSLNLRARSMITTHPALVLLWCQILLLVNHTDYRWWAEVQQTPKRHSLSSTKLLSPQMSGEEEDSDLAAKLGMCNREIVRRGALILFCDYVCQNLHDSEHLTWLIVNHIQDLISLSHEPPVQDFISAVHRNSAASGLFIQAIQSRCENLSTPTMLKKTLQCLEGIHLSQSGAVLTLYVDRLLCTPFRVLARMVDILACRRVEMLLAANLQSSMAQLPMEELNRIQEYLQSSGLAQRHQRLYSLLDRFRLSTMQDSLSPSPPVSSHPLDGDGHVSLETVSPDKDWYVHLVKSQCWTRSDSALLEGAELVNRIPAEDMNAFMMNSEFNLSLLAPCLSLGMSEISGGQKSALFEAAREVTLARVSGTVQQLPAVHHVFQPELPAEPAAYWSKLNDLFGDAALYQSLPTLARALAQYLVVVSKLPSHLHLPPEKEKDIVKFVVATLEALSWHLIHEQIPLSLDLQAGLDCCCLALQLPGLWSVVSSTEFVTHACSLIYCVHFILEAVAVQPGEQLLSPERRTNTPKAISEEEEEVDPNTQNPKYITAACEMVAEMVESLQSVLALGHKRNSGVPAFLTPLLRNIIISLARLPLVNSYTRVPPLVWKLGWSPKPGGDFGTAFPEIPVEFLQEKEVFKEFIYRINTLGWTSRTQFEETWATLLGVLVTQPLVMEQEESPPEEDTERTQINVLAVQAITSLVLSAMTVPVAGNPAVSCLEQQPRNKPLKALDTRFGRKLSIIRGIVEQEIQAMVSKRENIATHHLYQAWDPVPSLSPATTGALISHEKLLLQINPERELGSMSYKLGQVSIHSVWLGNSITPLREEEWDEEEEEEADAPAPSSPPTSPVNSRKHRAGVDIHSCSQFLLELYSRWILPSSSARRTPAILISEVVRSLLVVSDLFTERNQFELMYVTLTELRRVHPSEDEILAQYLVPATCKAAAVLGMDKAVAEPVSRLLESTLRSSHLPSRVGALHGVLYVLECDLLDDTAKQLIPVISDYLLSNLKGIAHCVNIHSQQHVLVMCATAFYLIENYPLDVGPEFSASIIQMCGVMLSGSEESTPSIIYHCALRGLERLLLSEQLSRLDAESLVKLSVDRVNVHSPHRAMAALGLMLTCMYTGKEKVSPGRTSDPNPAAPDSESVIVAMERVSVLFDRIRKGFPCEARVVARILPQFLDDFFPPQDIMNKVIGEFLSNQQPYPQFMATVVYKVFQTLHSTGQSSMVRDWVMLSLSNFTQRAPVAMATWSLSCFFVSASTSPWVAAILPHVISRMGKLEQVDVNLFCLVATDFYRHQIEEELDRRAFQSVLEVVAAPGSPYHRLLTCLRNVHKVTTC

Compound	inhibition
O=C(Nc1cccc(C(F)(F)F)c1)C(=O)c1c(O)[nH]c2ccccc12	10% (inactive)
O=C(C1COc2ccccc2O1)N1CC(c2nc(-c3cccc(C(F)(F)F)c3)no2)C1 (stereo not drawn)	88.9% (active)
COc1ccccc1CC(=O)N1CCCn2nc(-c3ccc(C)cc3)cc2C1	37.9% (inactive)
CCOc1ccc(C2CC(c3ccc(Cl)cc3)Nc3nnnn32)cc1OC (stereo not drawn)	38% (inactive)
O=C(Cc1ccccc1F)N1CCOc2ccccc2C1	0.06% (inactive)
CC(=O)c1ccc(NC(=O)c2ccc(CN(c3ccc(C)c(C)c3)S(C)(=O)=O)cc2)cc1	3.8% (inactive)
O=C1CCN(Cc2ccc([N+](=O)[O-])cc2)CCN1[C@H](CO)Cc1ccccc1	6.4% (inactive)
COc1ccc(C(=O)NCCc2ccc(S(N)(=O)=O)cc2)cc1OC	9.3% (inactive)
COc1ccc(NC(=O)c2cc(S(=O)(=O)NCCc3ccc(Cl)cc3)ccc2F)cc1	20% (inactive)
N#C/C(=C\c1ccc(F)cc1)c1nc(-c2ccc([N+](=O)[O-])cc2)cs1	1.8% (inactive)
CCOc1cccc2cc(C(=O)Nc3ccc(Cl)cc3Cl)c(=O)oc12	1% (inactive)
O=[N+]([O-])c1ccc(C=Nc2cccc(Cl)c2)cc1	30% (inactive)
Cc1ccc(CNC(=O)C2(C)CCCN(S(=O)(=O)c3cc(C)c(C)cc3C)C2)cc1 (stereo not drawn)	52.3% (active)
CSc1nc(SC)c2c3c(sc2n1)CSC(C)(C)C3	2% (inactive)
N=C1S/C(=C\c2ccc(N3CCOCC3)cc2)C(=O)N1c1ccccc1Cl	39% (inactive)
CCCn1cnnc1C1CCCCN1C(=O)c1ccncc1 (stereo not drawn)	-3.5% (inactive)
COc1cc(C=C2SC(=S)N(c3ccc(O)cc3)C2=O)ccc1O	58.5% (active)
CCn1cc(-c2ccc(C)cc2)cc1C(=O)NCc1cccnc1	46.7% (inactive)
COC(=O)Nc1nc(CC(=O)NCc2ccco2)cs1	-3.8% (inactive)
O=c1[nH]c(SCc2ccccc2)nnc1-c1ccccc1	-3% (inactive)
COc1cccc(CNC(=O)N2CCCC3(C2)Nc2cccnc2NC3=NC2CCCC2)c1 (stereo not drawn)	1.31% (inactive)
CCOc1ccc(C2CC(c3ccccc3Cl)n3nc(N)nc3N2)cc1 (stereo not drawn)	36.1% (inactive)
CCCc1[nH]nc2c1C1(CCOCC1)C(C#N)=C(N)O2	-0.61% (inactive)
Cc1ccc(NC(=O)N2CCCC(CC(=O)N3CCN(c4ccccc4F)CC3)C2)cc1 (stereo not drawn)	8.68% (inactive)

Compound	inhibition
COc1ccc(Br)cc1C(=O)Nc1cc2cccc([N+](=O)[O-])c2oc1=O	-7% (inactive)
Cc1ccsc1C1C(C#N)=C(N)N(c2ccc(Br)cc2)C2=C1C(=O)CCC2 (stereo not drawn)	22% (inactive)
CC(=O)NCCc1csc(C2CCN(C(=O)C3(c4ccccc4)CC3)CC2)n1	0.81% (inactive)
O=C(C1CCN(S(=O)(=O)c2ccc3[nH]c4c(c3c2)CCCCC4)CC1)N1CCCC1	56.3% (active)
CCN1/C(=C2\N=C(c3ccccc3)OC2=O)C=Cc2ccccc21	39% (inactive)
COc1cccc(CN2CCc3nc(N4CCN(c5ccc(F)cc5)CC4)ncc3C2)c1	-4.69% (inactive)
Cc1nc(-c2nnc(NC(=O)c3ccnn3C)o2)cs1	50.2% (active)
Cc1nc2n(n1)C(c1ccc(Cl)cc1)C=C(c1ccc(Cl)cc1)N2 (stereo not drawn)	31% (inactive)
O=C(Nc1ccc2c(c1)CCC2)C1CC(=O)N(CCc2c[nH]c3ccc(F)cc23)C1 (stereo not drawn)	53.7% (active)
CCN1c2ccc(C)cc2C(=O)NC12CCN(C(=O)c1cc(F)cc(F)c1)CC2	3.5% (inactive)
CC1CCCC(C)N1C(=O)c1cccc2c1-c1ccccc1C2=O (stereo not drawn)	-6% (inactive) and 2.5% (inactive)
Cc1ccc2nc(NCc3ccccc3)c(C=Nc3ccccc3)c(=O)n2c1	6% (inactive)
Cc1ccc(N=Cc2ccc(Cl)cc2Cl)c(O)c1	12% (inactive)
CCOC(=O)N1CCC(c2nnc(Cc3ccc(OC)cc3)s2)CC1	-8.5% (inactive)
COCCNC(=O)c1ccc2c(c1)ncn2-c1ccc(C)c(Cl)c1	24% (inactive)
CC(=O)Nc1ccc(S(=O)(=O)N2CCN(c3ccc(-c4ccccn4)nn3)CC2)cc1	74.1% (active)
O=C(Nc1cc(Cl)ccc1O)c1nn2c(c1Cl)NC(c1cccs1)CC2C(F)(F)F (stereo not drawn)	90% (active)
COc1ccc(C(=O)Nc2ccc(-n3nncc3-c3ccccc3)cc2)cc1OC	57% (active)
CC1=C(C(=O)Nc2ccc(C)cc2C)C(c2ccccc2[N+](=O)[O-])n2ncnc2N1 (stereo not drawn)	25% (inactive)
CC(C)=CCOc1ccc2cc(-c3ccccc3)c(=O)oc2c1	-45.3% (inactive)
Cc1cccc2[nH]c(S(=O)(=O)Cc3ccc(F)cc3Cl)nc12	-2% (inactive)
Cc1nc(-n2cccc2)sc1C(=O)NCc1cc(-c2ccco2)on1	-1.3% (inactive)
O=C(CSc1ncc(CO)n1Cc1ccccc1)Nc1ccc([N+](=O)[O-])cc1	20.9% (inactive)
CCc1ccc(CN2CCC(C(=O)N3CCN(Cc4ccccc4)CC3)CC2)cc1	36.4% (inactive)
